High-throughput results as filed in PubChem.
Pf growth 96h: P. falciparum growth inhibition at 96 hours | AID 504834 | actives 6.9% (n = 320,000) | P. falciparum luciferase reporter growth, 96 h | Potency, µM (top dose mostly 28.7 µM), usual class: inhibitors
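Two parasite generations (96 h, 37 C, 5% CO2) of compound exposure in infected erythrocytes (0.05% parasitemia, 2% hematocrit). Luciferase-reporter P. falciparum; decreased luminescence indicates inhibited growth, aimed at apicoplast-acting delayed death.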
HCMV inh: inhibitors of human cytomegalovirus | HFF cells, HCMV-luciferase reporter, 72 h; hits give low values | activity change, negative = inhibition, % at 57.5 µM | actives 4.5% (n = 410,000) | AID 1259415; in the data active = activity change below about -60%; inconclusive = no clear call, values can overlap the other calls; inactive = above about -39%
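Two compound doses tested in HFFs infected with HCMV-luciferase, MOI 1 PFU/cell, 72 h at 37C. Lysate luminescence read with OneGlo; data normalized against buffer-only and 10uM Salinomycin inhibitor controls.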
Pf growth 48h: P. falciparum growth inhibition at 48 hours (one generation) | P. falciparum luciferase growth in erythrocytes, 48 h | Potency, µM (doses to about 28.7 µM), hits mostly inhibitors | actives 5.9% (n = 310,000)
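First compound was added to culture medium, then infected red cells at 0.1% parasitemia and 2% hematocrit (final). After incubation at 37 C under 5% CO2, luciferase detection reagent was dispensed and light output recorded.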
Cycloheximide cs: counter-screen hit for Shiga toxin inhibitors, cycloheximide; AID 2314; actives 12% (n = 300,000); max response, %; cell reporter, cycloheximide protein synthesis inhibition counterscreen; in the data active = max response mostly above about 13%, no sharp cut-off; inactive = mostly below about 14%; note: read at 38.3 µM for the half of the compounds with a filed dose
Shiga inhibitor: blocks Shiga toxin action in Vero cells | Vero cells, Shiga toxin protein synthesis inhibition reporter | inhibition, % at 38.7 µM | actives 9.2% (n = 290,000); in the data active = inhibition mostly above about 28%, no sharp cut-off; inactive = mostly below about 43%
Each line names hits and unclear results; the compound was inactive in the other large screens. Sampled rows, rich in hits. Any-hit rate of the full collection: about 20%. Unless noted, calls come from the whole dose curve; as a rule, active = well fitted inhibition curve with a large enough effect; inconclusive = small, poorly fitted or top-dose-only effect, or another doubt; inactive = no such curve, though single readings can be large or run the other way.

COc1ccc(OC)c(CCNC(=O)CCCn2c(=O)c3cccn3c3ccc(F)cc32)c1	none (no result: Pf growth 96h, Pf growth 48h, Cycloheximide cs, Shiga inhibitor)
CC(C)n1c(/N=C/c2c[nH]c3ccccc23)nc2ccccc21	Cycloheximide cs 19.7
O=C1C(Cl)=C(NC(=O)c2ccccc2)C(=O)C(Cl)=C1NC(=O)c1ccccc1	Pf growth 96h inconclusive, HCMV inh inconclusive, Cycloheximide cs 18 (no result: Pf growth 48h)
COc1ccccc1NS(=O)(=O)c1cccc(C(=O)N/N=C2\CC(=O)CC(C)(C)C2)c1	Pf growth 96h inconclusive, Pf growth 48h 13µM
Cc1ccc(-n2c(SCC(=O)Nc3ccc4c5c(cccc35)CC4)nc(O)cc2=O)cc1	Pf growth 96h 2.62µM, Pf growth 48h 2.94µM
CCOC(=O)N1CCN(c2ncnc3c2cnn3-c2ccc(Cl)cc2)CC1	Cycloheximide cs 20 (no result: Pf growth 96h)
Cc1nc2ccccc2nc1SCC(=O)c1ccccc1	none
CCOC(=O)N1CCN(C(=O)c2ccccc2NC(C)=O)CC1	Cycloheximide cs 24
O=C(NCCc1csc(-c2ccc(F)cc2)n1)C(=O)Nc1ccc(Cl)cc1	none (no result: Pf growth 96h, Pf growth 48h, Cycloheximide cs, Shiga inhibitor)
Cn1cc(C(=O)N/N=C/C(Br)=C\c2ccccc2)ccc1=O	Pf growth 96h inconclusive, Pf growth 48h inconclusive
CCOC(=O)C1(Cc2cccc(OC)c2)CCCN(C(=O)CCN2CCCO2)C1 (centres undefined)	Cycloheximide cs 57, Shiga inhibitor 148
OC(COc1ccccc1)Cn1c2ccccc2c2ccccc21 (centres undefined)	Pf growth 48h inconclusive
COc1ccc(OC)c(S(=O)(=O)N2CC=C(c3c(C)n(CC(=O)N4CCCC4)c4ccccc34)CC2)c1	none (no result: Pf growth 96h, Pf growth 48h, Cycloheximide cs, Shiga inhibitor)
COc1ccc(CCC(=O)OCC(=O)N(CC(C)C)c2c(N)n(Cc3ccccc3)c(=O)[nH]c2=O)cc1	none (no result: Cycloheximide cs, Shiga inhibitor)
CCN(c1cc(C)cc(C)c1)S(=O)(=O)c1nnc(NC(=O)c2ccco2)s1	Pf growth 96h 11.7µM
COc1cc2c(cc1OC)C(C)N(C(=O)c1c(C)noc1C)CC2 (centres undefined)	HCMV inh inconclusive
Cc1cc(C)n(CCc2nc(-c3cccs3)cs2)n1	Shiga inhibitor 40
COc1ccccc1C(=O)N(C)c1nnc(-c2ccccc2)s1	Pf growth 96h inconclusive, Cycloheximide cs 37, Shiga inhibitor 66
CC(C)CCN(C(=O)Nc1ccc(Cl)c(Cl)c1)C1CCN(C(C)C)CC1	none (no result: Pf growth 96h, Pf growth 48h, Cycloheximide cs, Shiga inhibitor)
CN(C(=O)COc1cccc(C#N)c1)C1CCS(=O)(=O)C1 (centres undefined)	none (no result: Cycloheximide cs, Shiga inhibitor)
CC(=O)N1c2ccc(S(=O)(=O)N3CCCCCC3)cc2CC1C(=O)NC(C)C (centres undefined)	HCMV inh -85.0 (no result: Pf growth 96h, Pf growth 48h, Cycloheximide cs, Shiga inhibitor)
O=C(NCCCCc1ccccc1)c1cccc(NC(=O)C2CCCC2)c1	none (no result: Pf growth 96h, Pf growth 48h, Cycloheximide cs, Shiga inhibitor)
COc1ccc2c(c1)-c1nc(/N=C/c3c(O)ccc4ccccc34)sc1CC2	Pf growth 96h 4.65µM
Cc1ccc(C(c2nnnn2CC2CCCO2)N2CCN(c3cccc(C)c3C)CC2)cc1 (centres undefined)	Pf growth 48h 13µM (no result: Pf growth 96h)
COc1ccc(C(=O)O/N=C(\N)c2ccc(Br)cc2)cc1	Pf growth 48h inconclusive, Cycloheximide cs 61.6, Shiga inhibitor 82.5
CCN1CCN(C(=S)NC(C)c2ccccc2)CC1 (centres undefined)	Pf growth 96h 3.7µM, HCMV inh inconclusive
Cc1ccc(-c2cn3nc(C)c(C)nc3n2)cc1	Pf growth 96h inconclusive, Cycloheximide cs 24, Shiga inhibitor 32
CCN(CCS(=O)(=O)c1ccc(Cl)cc1)C(=O)Nc1ccc(Cl)cc1	Pf growth 96h inconclusive, Pf growth 48h inconclusive
O=C(c1cccs1)N1CCN(Cc2ccccc2[N+](=O)[O-])CC1	none
Cc1c(-c2ccc(Cl)cc2)c(=O)oc2c(CN3CCCC3)c(O)ccc12	none (no result: Pf growth 96h, Pf growth 48h, Cycloheximide cs, Shiga inhibitor)
CSCCn1c(C(C)(C)C)cc(C(=O)O)c1C	Pf growth 96h 8.28µM, HCMV inh inconclusive
Cc1ccc(C(C)(C)C)cc1S(=O)(=O)Nc1cccc(S(=O)(=O)NC2=NCCC2)c1	HCMV inh inconclusive
COc1cc(NC(=O)CCn2c(=S)oc3ccccc32)cc(OC)c1OC	Pf growth 48h inconclusive
Cc1nc2nc(C(F)(F)F)[nH]c2nc1C	none (no result: Pf growth 96h, Pf growth 48h, Cycloheximide cs, Shiga inhibitor)
CC1(C)Cc2cccc(OCC(=O)N3CCN(c4ccccc4Cl)CC3)c2O1	Pf growth 96h inconclusive, Pf growth 48h inconclusive (no result: Cycloheximide cs, Shiga inhibitor)
Cc1cccc2cc(C(c3nnnn3CC3CCCO3)N3CCCc4ccccc43)c(=O)[nH]c12 (centres undefined)	Pf growth 48h 9.3µM
CC(C)CCNC(=O)c1onc(CSc2ccc(Cl)cc2)c1C(=O)NCCC(C)C	Pf growth 96h inconclusive, Pf growth 48h inconclusive
Cc1ccc(C(=O)Nc2ccc3c(c2)OCO3)cc1NC(=O)c1ccco1	Cycloheximide cs 27, Shiga inhibitor 74
COc1ccc(NC(=O)CSc2nnc3n2CCCCC3)cc1S(=O)(=O)N1CCOCC1	none (no result: Cycloheximide cs, Shiga inhibitor)
CCn1c2ccccc2c2nc3cc(C(=O)O)ccc3nc21	Cycloheximide cs 35, Shiga inhibitor 126
O=C(Cc1ccc([N+](=O)[O-])cc1)Nc1cccnc1	none
O=C1N=C(N2CCN(c3ccccc3)CC2)S/C1=C\c1cn[nH]c1-c1ccccc1	Pf growth 96h 4.15µM, Pf growth 48h inconclusive
COc1ccc(-c2nnc(SCc3cccc(C#N)c3)o2)cc1	none (no result: Pf growth 96h)
COc1ccccc1-n1cnnc1SC(C)C(=O)Nc1ccc(NC(C)=O)cc1 (centres undefined)	none
CSc1nc2cc(Oc3cccc(Cl)c3Cl)c(Cl)cc2[nH]1	Pf growth 96h 12µM, Pf growth 48h 6.7µM
CCCC(=O)Nc1ccc2oc(-c3ccncc3)nc2c1	Pf growth 96h inconclusive, Cycloheximide cs 19.9, Shiga inhibitor 68.0
O=C(NCc1ccccc1)Oc1cccc(Cl)c1	Cycloheximide cs 9.6
Cc1nc(C)n(C(C)CNC(=O)c2cccc(Br)c2)n1 (centres undefined)	none
Cc1ccc(/C=N/NC(=S)N2CCOCC2)cc1	Pf growth 96h inconclusive, Pf growth 48h 2.33µM, Cycloheximide cs 57.0, Shiga inhibitor 82.6
Cc1ccc(C(=O)Nn2c(C)nc3ccccc3c2=O)cc1C	Pf growth 96h 13µM
CC(=O)n1cc(-c2ccncc2)c2ccccc21	Pf growth 96h inconclusive, HCMV inh -94, Pf growth 48h inconclusive
CCOc1c(Cl)cc(Cl)cc1CNCCNCCO	Pf growth 96h inconclusive, Pf growth 48h inconclusive
CC(=O)Nc1ccc(SCCN2CCN(CC(C)C)CCC2=O)cc1	none (no result: Pf growth 96h, HCMV inh, Pf growth 48h)
O=C(Cn1cc(SCc2c(F)cccc2Cl)c2ccccc21)N1CCCCC1	none (no result: Pf growth 96h, Pf growth 48h, Cycloheximide cs, Shiga inhibitor)
COc1ccc(C(C)=O)cc1CN1C(=O)NC(CC(C)C)C1=O (centres undefined)	none
O=C(CSc1nc2c([nH]c3ccccc32)c(=O)n1-c1cccc(Cl)c1)N1CCCC1	none (no result: Pf growth 96h, Pf growth 48h, Cycloheximide cs, Shiga inhibitor)
FC(F)(F)c1ccccc1Cc1c(-c2cccc(Br)c2)nc2ccc(Br)cn12	none (no result: Pf growth 96h, Pf growth 48h, Cycloheximide cs, Shiga inhibitor)
CCN(CC)S(=O)(=O)c1cccc(C(=O)Nc2ccc(Cl)cn2)c1	Cycloheximide cs 26, Shiga inhibitor 99
COc1ccc(NC(=O)c2c3c(nc4ccccc24)CCN(Cc2ccccc2)C3)c(OC)c1	Pf growth 96h 9.3µM, HCMV inh inconclusive, Pf growth 48h 7.4µM
CC1=NN(c2ccccc2)C(=O)C1(C)C	Pf growth 96h 9.3µM
CC(=O)c1ccc(N2CCN(S(=O)(=O)c3c(C)[nH]c(C)c3C(=O)N3CCCC3)CC2)cc1	none
